Active and inactive are the calls of the source. Where a call stands in place of a potency, no number is given. Calls come from the whole dose curve.
Each molecule was assayed against Acetylcholinesterase (Homo sapiens) (UniProt P22303) (assay: Acetylcholinesterase (AChE) small molecule antagonists: enzyme-based qHTS assay (AID 1347397; note: nearly all actives have a fitted effect of over 55% in size)). Details: Potency: AChE enzyme activity inhibition; series mostly up to 115 µM.
Description: National Center for Advancing Translational Sciences [NCATS]
Division of Preclinical Innovation [DPI]
U.S. Environmental Protection Agency [EPA]
National Institutes of Environmental Health Sciences [NIEHS]
National Toxicology Program [NTP]
U.S. Food and Drug Administration [FDA]
Acetylcholinesterase (AChE) is the primary cholinesterase in the body that hydrolyzes a key neurotransmitter, acetylcholine. Inhibition of AChE activity can lead to neurotoxicity. The known inhibitors include organophosphorous pesticides (OP), chemical warfare agents, drugs, and various phytochemicals.
An enzyme-based assay with the recombinant human AChE and Amplite Colormetric acetylcholinesterase assay kit (AAT Bioquest, Sunnyvale, CA) was used to evaluate the chemicals in the Tox21 10K library that inhibit AChE activity. The assay uses 5, 5-dithiobis-(2-nitrobenzoic acid) (DTNB) to quantify the thiocholine produced from the hydrolysis of acetylthiocholine by AChE.
Tox21 Assay Protocol Summary:
For the enzyme-based AChE assay, recombinant human AChE (50 mU/mL) in 4 uL/well was dispensed into black, clear-bottom 1536-well plates using a Multidrop Combi dispenser (Thermo Scientific, MA). Then, 23 nL of compound or DMSO (vehicle control) was transferred into the assay plates by a Pintool Station (Wako Automation, CA). The plates were incubated for 30 min at room temperature, followed by the addition of 4 uL of colorimetric detection cocktail solution (DTNB, acetylthiocholine) into each well using a Flying Reagent Dispenser (Beckman Coulter, CA) and then 10 min incubation at room temperature.
Potency is the fitted concentration of half-maximal effect.

Chain of Acetylcholinesterase (Homo sapiens) (P22303 whole entry, looked up): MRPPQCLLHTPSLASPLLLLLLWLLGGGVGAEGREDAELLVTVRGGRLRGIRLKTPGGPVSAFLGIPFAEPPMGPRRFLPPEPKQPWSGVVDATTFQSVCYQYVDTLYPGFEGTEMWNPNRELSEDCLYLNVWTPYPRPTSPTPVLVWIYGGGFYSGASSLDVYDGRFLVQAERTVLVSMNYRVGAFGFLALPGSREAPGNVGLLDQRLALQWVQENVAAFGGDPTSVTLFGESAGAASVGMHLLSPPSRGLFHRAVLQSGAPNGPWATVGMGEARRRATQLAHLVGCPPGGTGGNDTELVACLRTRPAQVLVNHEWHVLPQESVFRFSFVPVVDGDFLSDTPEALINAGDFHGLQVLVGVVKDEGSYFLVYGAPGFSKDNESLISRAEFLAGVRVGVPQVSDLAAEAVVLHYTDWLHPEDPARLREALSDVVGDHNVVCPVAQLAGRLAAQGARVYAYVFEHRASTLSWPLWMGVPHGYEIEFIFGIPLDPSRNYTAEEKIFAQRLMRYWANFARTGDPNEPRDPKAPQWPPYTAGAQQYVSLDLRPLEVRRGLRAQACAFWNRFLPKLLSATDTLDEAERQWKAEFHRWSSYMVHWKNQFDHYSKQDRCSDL

SMILES | Potency
CC/C(=N\OC/C=C/Cl)C1=C(O)CC(C2CCOCC2)CC1=O (stereo not given) | inactive
C=CC[C@]1(O)CC[C@H]2[C@@H]3CCC4=CC(=O)CCC4=C3C=C[C@@]21C | inactive
CC(C)(OO)c1ccccc1 | inactive
CCOP(=S)(OCC)SCn1nnc2ccccc2c1=O | 35.6 µM (active)
OC(c1ccc(Cl)cc1)(c1ccc(Cl)cc1)c1cccnc1 | inactive
O=C1C(Cl)C(CCl)CN1c1cccc(C(F)(F)F)c1 (stereo not given) | inactive
CN1C(=O)C(O)N=C(c2ccccc2)c2cc(Cl)ccc21 (stereo not given) | inactive
CO/C=C(/C(=O)OC)c1ccccc1COc1cccc(C(F)(F)F)n1 | inactive
O=C(Nc1ccccc1)Nc1ccnc(Cl)c1 | inactive
O=[N+]([O-])c1cc(C(F)(F)F)cc([N+](=O)[O-])c1Cl | inactive
COP(=S)(OC)Oc1cc(Cl)c(I)cc1Cl | inactive
O=C(C(Cl)(Cl)Cl)C(Cl)(Cl)Cl | inactive
CCOc1nc(F)cc2nc(S(=O)(=O)Nc3c(Cl)cccc3Cl)nn12 | inactive
Cl/C=C\Cl | inactive
c1cc2ccc3cccc4ccc(c1)c2c34 | inactive
O=S(=O)(Cl)c1ccccc1 | inactive
O=C1NCN(c2ccccc2)C12CCN(CCCOc1ccc(F)cc1)CC2 | inactive
CCCCOC(=O)c1ccccc1C(=O)OCc1ccccc1 | inactive
O=C(O)COc1ccc(Cl)cc1 | inactive
c1ccoc1 | inactive

SMILES | Potency
COc1cc(CC(C)N)cc2c1OCO2 (stereo not given) | inactive
CC(C)(CCl)C(=O)Cl | inactive
O=[N+]([O-])c1ccc(F)c([N+](=O)[O-])c1 | inactive
ClCc1ccccc1 | inactive
NC(=O)C(Cl)(Cl)Cl | inactive
Clc1cccc(SC2CCNCC2)n1 | inactive
IC(I)=C(I)I | inactive
O=NN1CCCCCC1 | inactive
O=S(=O)(O)C(F)(F)C(F)(F)C(F)(F)C(F)(F)F | inactive
Brc1ccccc1 | inactive
O=[N+]([O-])C(Br)(CO)CO | 63.3 µM (active)
CCC(C)(NC(=O)c1cc(Cl)c(C)c(Cl)c1)C(=O)CCl (stereo not given) | inactive
C=CC(=O)OCC(C)C | inactive
CCCCNP(N)(N)=S | inactive
CCOS(C)(=O)=O | inactive
COC(=O)C(Br)CBr (stereo not given) | inactive
Nc1ccc([N+](=O)[O-])cc1[N+](=O)[O-] | inactive
CC[C@H]1C[C@H]2[C@@H]3CCC4=CC(=O)CC[C@@H]4[C@H]3CC[C@]2(C)[C@H]1O | inactive
O=Cc1ccc2c(c1)OCO2 | inactive
CC(C)N(CCC(C(N)=O)(c1ccccc1)c1ccccn1)C(C)C (stereo not given) | inactive

Source: PubChem BioAssay (Tox21)
